Laboratory results taken from ChEMBL document CHEMBL4513141, “CO-ADD screening of NIH (USA) - Clinical Collection” (2021).
Results with a measured potency or affinity are listed apart. Square brackets hold non-standard residues; d marks the D form. Peptide text beside a SMILES is read from it. pGlu = O=C1CC[C@@H](C(=O)O)N1; Thz = O=C(O)[C@@H]1CSCN1

Test system: Staphylococcus aureus
Conditions: Concentration 20 uM; ASSAY_TEST Inhibition of Bacterial Growth; detection method Absorption (OD600); MEDIA CAMHB; plate type 384well; NBS; CORNING #3640; time 18 hr

SMILES	Inhibition
NS(=O)(=O)Cc1noc2ccccc12 [ZONISAMIDE]	1.04%
CS(=O)(=O)O.Cc1c(O)cccc1C(=O)N[C@@H](CSc1ccccc1)[C@H](O)CN1C[C@H]2CCCC[C@H]2C[C@H]1C(=O)NC(C)(C)C [NELFINAVIR MESYLATE]	8.63%
Cc1cccc(C)c1OCC(C)N.Cl (stereo not drawn) [MEXILETINE HYDROCHLORIDE]	13.57%
CC[C@]1(O)C[C@@H]2CN(CCc3c([nH]c4ccccc34)[C@@](C(=O)OC)(c3cc4c(cc3OC)N(C=O)[C@H]3[C@@](O)(C(=O)OC)[C@H](OC(C)=O)[C@]5(CC)C=CCN6CC[C@]43[C@@H]65)C2)C1.O=S(=O)(O)O	14.29%
Clc1ccc2c(c1)C(N1CCNCC1)=Nc1ccccc1O2 [AMOXAPINE]	3.79%
CC(C)OC(=O)CCC/C=C\C[C@@H]1[C@@H](CC[C@@H](O)CCc2ccccc2)[C@H](O)C[C@@H]1O [LATANOPROST]	13.97%
CCCC1O[C@@H]2C[C@H]3[C@@H]4CCC5=CC(=O)C=C[C@]5(C)[C@H]4[C@@H](O)C[C@]3(C)[C@]2(C(=O)CO)O1 (stereo partly drawn) [BUDESONIDE]	6.99%
CCOC(=O)c1ccc(OC(=O)CCCCCN=C(N)N)cc1.CS(=O)(=O)O	11.22%
COc1ccc(C(=O)NCc2ccc(OCCN(C)C)cc2)cc1OC.Cl	-18.22%
CN(CCOc1ccc(NS(C)(=O)=O)cc1)CCc1ccc(NS(C)(=O)=O)cc1 [DOFETILIDE]	11.97%
OCc1cc(C(O)CNCCCCCCOCCCCc2ccccc2)ccc1O (stereo not drawn) [SALMETEROL]	15.16%
Cl.O=C1c2c(O)ccc(O)c2C(=O)c2c(NCCNCCO)ccc(NCCNCCO)c21	-9.15%
O=C(NCCO[N+](=O)[O-])c1cccnc1 [NICORANDIL]	13.24%
O=C1C(c2c(O)[nH]c3ccccc23)=Nc2ccccc21	2.27%
Cl.O.c1cnc(N2CCN(Cc3ccc4c(c3)OCO4)CC2)nc1	13.21%
Cl.O=C1CN2Cc3c(ccc(Cl)c3Cl)N=C2N1 [ANAGRELIDE HYDROCHLORIDE]	11.06%
CC(=CCC1=C(C)C(=O)c2ccccc2C1=O)CCCC(C)CCCC(C)CCCC(C)C (stereo not drawn)	7.33%
O=C1CC[C@@H](C(=O)N2CSC[C@H]2C(=O)O)N1 [PIDOTIMOD] ([pGlu]-[Thz]-OH)	9.9%
CC1=C(/C=C/C(C)=C/C=C/C(C)=C\C(=O)O)C(C)(C)CCC1 [ISOTRETINOIN]	5.02%

SMILES	Inhibition
CN(C)CCN(Cc1ccccc1)c1ccccn1.Cl [TRIPELENNAMINE HYDROCHLORIDE]	-12.77%
CC12CC3CC(C)(C1)CC(N)(C3)C2.Cl [MEMANTINE HYDROCHLORIDE]	17.71%
COc1cc(C)c(/C=C/C(C)=C/C=C/C(C)=C/C(=O)O)c(C)c1C [ACITRETIN]	-32.23%
Nc1nc(Cl)nc2c1ncn2[C@@H]1O[C@H](CO)[C@@H](O)[C@H]1O	-10.52%
COc1cc2nc(N3CCN(C(=O)C4COc5ccccc5O4)CC3)nc(N)c2cc1OC (stereo not drawn) [DOXAZOSIN]	8.23%
Cl.Cn1c(NCCN(CCO)CCCc2ccc([N+](=O)[O-])cc2)cc(=O)n(C)c1=O	-11.53%
Cl.O=C1[C@H]2CCCC[C@H]2C(=O)N1CCCCN1CCN(c2nsc3ccccc23)CC1	14.1%
CCOC(=O)[C@H](CCc1ccccc1)N[C@@H](C)C(=O)N1Cc2ccccc2C[C@H]1C(=O)O.Cl [QUINAPRIL HYDROCHLORIDE]	16.74%
CCC1=C(C)CN(C(=O)NCCc2ccc(S(=O)(=O)NC(=O)N[C@H]3CC[C@H](C)CC3)cc2)C1=O [GLIMEPIRIDE]	15.98%
OC[C@H]1O[C@@H](Oc2cc(O)cc(/C=C/c3ccc(O)cc3)c2)[C@H](O)[C@@H](O)[C@@H]1O [PICEID]	5.5%
COCCOC(=O)C1=C(C)NC(C)=C(C(=O)OC(C)C)C1c1cccc([N+](=O)[O-])c1 (stereo not drawn) [NIMODIPINE]	7.57%
O=C1[C@H](CC[C@H](O)c2ccc(F)cc2)[C@@H](c2ccc(O)cc2)N1c1ccc(F)cc1 [EZETIMIBE]	5.57%
Cc1cccc(Nc2ccncc2S(=O)(=O)NC(=O)NC(C)C)c1 [TORSEMIDE]	4.19%
O=C1N[C@H](C(=O)O)CS1 [PROCYSTEINE]	10.52%
CC(C)[C@H](N)C(=O)OCCOCn1cnc2c(=O)nc(N)[nH]c21.Cl [VALACYCLOVIR HYDROCHLORIDE]	12.39%
CCC(CO)NCCNC(CC)CO (stereo not drawn)	8.81%
Cc1cccc(C)c1NC(=O)C1CCCCN1C.Cl (stereo not drawn) [MEPIVACAINE HYDROCHLORIDE]	10.78%
CCCN(CCC)S(=O)(=O)c1ccc(C(=O)O)cc1 [PROBENECID]	13.34%
CC(CN1c2ccccc2Sc2ccccc21)N(C)C.Cl (stereo not drawn) [PROMETHAZINE HYDROCHLORIDE]	15.79%
